Cycloheximide cs: counter-screen for Shiga toxin inhibitors: cycloheximide protein synthesis inhibition | cell reporter, cycloheximide protein synthesis inhibition counterscreen | max response, % | actives 12% (n = 300,000) | AID 2314; in the data active = max response mostly above about 13%, no sharp cut-off; inactive = mostly below about 14%; note: read at 38.3 µM for the half of the compounds with a filed dose
FMDV inh: foot and mouth disease virus antiviral activity | FMDV antiviral cell-based qHTS | Potency, µM (titrated, usually from 57.9 µM), usual class: inhibitors | actives 1.2% (n = 410,000); calls by dose curve; tested in HEK293T cells; note: read-out not given here; nearly all actives have a fitted effect of over 45% in size
Sm TGR inh: blocks Schistosoma mansoni thioredoxin glutathione reductase; purified TGR, DTNB reduction, TNB absorbance 405 nm; Potency, µM (highest dose often 114 µM), actives largely listed as inhibitors; actives 3% (n = 360,000); active = well fitted inhibition curve with a large enough effect; inconclusive = small, poorly fitted or top-dose-only effect; inactive = no such curve, though single readings can be large or run the other way; note: nearly all actives have a fitted effect of over 60% in size
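TGR 20 nM + NADPH 100 uM (dispensed conc.), cpd preinc 15 min RT; start with NADPH (500 uM addition) then DTNB (15 mM addition). Kinetic TNB absorbance, 405 nm filter. Four-parameter Hill fit across titration.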
Shiga toxin inh: Shiga toxin inhibition | AID 2315 | actives 9.2% (n = 290,000) | inhibition, % at 38.7 µM | Vero cells, Shiga toxin protein synthesis inhibition reporter; in the data active = inhibition mostly above about 28%, no sharp cut-off; inactive = mostly below about 43%
Numbers stand for hits; i = inactive; ? = inconclusive; nt = not tested or not shown; + = active, no number. Only some compounds are listed: those with a hit (about 12% of all), similar ones and a draw of the others.

SMILES	Cycloheximide cs	FMDV inh	Sm TGR inh	Shiga toxin inh
CCC(=O)Nc1ccc(NC(=O)c2ccc3c(c2)OCO3)cc1	i	i	i	i
CC(NC(=O)c1ccco1)c1nnc2n1CCN(Cc1ccc(N(C)C)cc1)CC2 (centres undefined)	nt	i	nt	nt
CCCOc1ccc(C(=O)Nc2ccc3oc(-c4ccc5ccccc5c4)nc3c2)cc1	nt	i	i	nt
CC(C)NC(=O)N1CC2(CCN(S(=O)(=O)c3ccccc3)CC2)C1	nt	i	nt	nt
O=C(CSc1ncccn1)NCc1ccc2c(c1)OCO2	i	i	i	25
CC(=O)Nc1cccc(/C(C)=N/NC(=O)c2cccs2)c1	56	i	i	46
C=CCN1CCc2cccc3c2[C@H]1Cc1ccc(O)c(O)c1-3	i	i	1.6µM	i
CCOC(=O)c1ccccc1NC(=O)Cn1cnc2c(oc3ccccc32)c1=O	30.1	i	i	56.1
CC(C)COc1ccc(-c2nn(-c3ccccc3)cc2CO)cc1	i	i	i	i
Cc1ccc(CN2C(=O)C(=O)c3cc(Br)cc(C)c32)cc1	nt	?	i	nt
COC(=O)c1c(NC(=O)CN2CCOCC2)sc2c1CCC(C)C2 (centres undefined)	i	i	i	i
Cc1cccc(NC(=O)CCS(=O)(=O)c2ccccc2)n1	i	i	i	54
COc1cccc(-c2csc(N3CCN(C(=O)Nc4ccccc4OC)CC3)n2)c1	i	i	i	i
Cc1ccc(C)c(NC(=O)CCCN2C(=O)COc3ccc(C)cc32)c1	nt	i	i	nt
CCc1ccccc1NC(=O)Cn1c(=O)n(Cc2ccco2)c(=O)c2ccccc21	nt	i	i	nt
CN(C)S(=O)(=O)N1CCC(Oc2ccc(C(=O)N3CCCCCCC3)cc2)CC1	62.1	i	i	116.6
CCCOc1cc(N(CC)CC)ccc1/C=C(/C#N)c1nc2ccc(C)cc2[nH]1	i	?	i	i
CN(C)c1ccc(/C=N/NC(=O)c2ccc(Cl)cc2)cc1	i	nt	i	18.2
Cc1ccc(-c2csc(N)n2)cc1	nt	i	nt	nt
O=C1C=CC(=O)c2c(O)c(CO)c(CO)c(O)c21	nt	35.5µM	nt	nt
COC(=O)c1cccc(-c2cc(Cl)c3c(c2)CC(CNC(=O)c2cccnc2)O3)c1 (centres undefined)	nt	i	nt	nt
CCCCCCNC(=O)N[C@H](C(=O)NCCC[C@H]1CN2C(=NC[C@H]2C)N1CCC(c1ccccc1)c1ccccc1)C(C)O (some centres undefined)	i	nt	0.5µM	i
C/C(=N/NC(=O)c1ccc(Cl)s1)c1cccnc1	i	i	i	i
CCc1ccc(NC(=O)c2ccc(OC)c([N+](=O)[O-])c2)cc1	37	i	i	90
Cc1noc(C)c1COC(=O)c1cc(C)n(-c2ccccc2)c1C	51	i	i	38
SMILES	Cycloheximide cs	FMDV inh	Sm TGR inh	Shiga toxin inh
COc1cc(/C=C/c2ccc3cccc(O)c3n2)cc(Cl)c1OC	52	i	i	127
O=C(Nc1cccc([N+](=O)[O-])c1)c1ccccc1	18.1	i	i	i
O=C(Nc1nccs1)c1ccc(-c2ccc(Cl)cc2Cl)o1	26	i	i	50
O=C(NCc1cccs1)C1CCN(C(=O)N2CCOc3ccccc32)CC1	nt	i	i	nt
N#C/C(=C\c1ccc(OCc2ccccc2)cc1)C(N)=O	24	i	i	90
CC1CC=CC2C1C(=O)N(Cc1ccccc1)C2c1ccc(F)c(Br)c1 (centres undefined)	i	nt	nt	32
COc1ccc(-c2n[nH]c(=S)n2-c2ccc3c(c2)OCCO3)cc1	i	i	i	i
CCOC(=O)c1cnc(SCC(=O)c2ccc(Cl)cc2)nc1N	i	i	i	i
O=C(CCn1cnc2onc(-c3ccc(F)cc3)c2c1=O)N1CCN(c2cccc(Cl)c2)CC1	nt	?	i	nt
CCOc1ccc(C(=O)Nc2ccccc2N2CCCC2)cc1	28.7	i	i	i
CC(=O)Oc1ccc(C(=O)Cc2ccc3ccccc3n2)c(O)c1C	26	i	i	+
COc1cc(C(C[N+](=O)[O-])c2c(N)n(C)c(=O)n(C)c2=O)ccc1O (centres undefined)	i	18µM	i	i
CCOc1ccc(C(=O)OC2CCN(C)CC2)cc1	14.0	i	i	i
COc1ccc(/C=C2\CCc3ccccc3C2=O)cc1CN1CCOCC1	30	i	i	94
CN1CCSc2ccc(C(=O)NCc3cccc(Br)c3)cc21	10.9	i	i	i
Cc1cc(C(=O)CN2C(=O)CN(C)C2=O)c(C)n1-c1cccc(S(=O)(=O)N2CCOCC2)c1	i	i	i	i
Cc1ccc(S(=O)(=O)n2nc(-c3ccccc3)nc2NCc2ccc(Cl)cc2)cc1	nt	i	i	nt
Cc1ccc(CNC(=O)CCc2c(C)nn(-c3ccc(N4CCCCC4)nn3)c2C)cc1	nt	i	i	nt
CN1CCN(c2ncc3nc(-c4cccc(C#N)c4)c(=O)n(Cc4ccc(F)cc4)c3n2)CC1	nt	i	nt	nt
COc1cc(-c2nnc(NC(=O)CCS(=O)(=O)c3ccccc3)o2)cc(OC)c1OC	nt	i	28µM	nt
COc1ccc(Cl)cc1NC(=O)CSc1cn(CC(=O)N2CCCCCC2)c2ccccc12	nt	?	i	nt
Cc1ccn2c(=O)cc(CSc3nnc(C)s3)nc2c1	nt	i	i	nt
CNc1nnc(-c2ccc(N(C)C)cc2)s1	18	nt	i	i
CC(=O)c1ccc(NC(=O)c2cc3c(=O)oc4ccc(C)cc4c3s2)cc1	nt	i	i	nt
O=C(CSCc1c(Cl)cccc1Cl)Nc1ccc2c(c1)OCCO2	59.3	i	i	76.3
SMILES	Cycloheximide cs	FMDV inh	Sm TGR inh	Shiga toxin inh
CCOC(=O)c1c(C)[nH]c(C(=O)Nc2ccc3c(c2)OCO3)c1C	41	nt	i	53
CS(=O)(=O)Nc1cccc(C2=NN(S(C)(=O)=O)C(c3ccc4c(c3)OCO4)C2)c1 (centres undefined)	24.7	i	i	49.7
O=C(COc1ccc(Br)cc1)Nc1cccc2cccnc12	nt	i	i	nt
Cc1ccc(NC(=O)N2CC3CCCN3c3ccccc32)cc1Cl (centres undefined)	nt	i	i	nt
Cn1c(O)c(C(c2ccccn2)c2c(O)n(C)c(=S)n(C)c2=O)c(=O)n(C)c1=S	i	i	22µM	i
COc1ccccc1N=Nc1c(C)[nH][nH]c1=O	i	i	i	i
O=C(Nc1ncccn1)c1cccc(F)c1	11	i	i	21
COc1cccc(C(C)N(C)Cc2nc(-c3ccoc3)oc2C)c1 (centres undefined)	i	i	i	i
Cc1cc(/C=C(\C#N)C(=O)NC2CCCCCC2)c(C)[nH]1	35	i	?	i
COc1ccc2oc(=O)c(-c3nnc(N)s3)cc2c1	18	i	i	45
COc1ccc(C(=O)/C(=C\c2sccc2C)c2nc3ccccc3o2)cc1	19	nt	i	i
COc1ccc(C(=O)Nc2nccs2)cc1	29.0	i	i	nt
C[n+]1cccc2cccc([O-])c21	i	i	50µM	i
Cc1cc(C)cc(C(=O)N/N=C/c2ccoc2)c1	i	i	i	i
COc1ccc(-c2[nH]c(-c3ccc(Cl)cc3)nc2SCC(=O)NCC2CCCO2)cc1 (centres undefined)	nt	i	i	nt
CCN(c1ccccc1)S(=O)(=O)c1ccc(NC(=O)c2cc(=O)c3ccc(C)c(C)c3o2)cc1	nt	i	i	nt
COc1ccc2nc3oc(C(=O)N4CC(C)CC(C)C4)cc3cc2c1 (centres undefined)	i	i	i	56
CC(C)c1ccc(NS(=O)(=O)c2ccc3[nH]cc(C(=O)NCC4CCCO4)c(=O)c3c2)cc1 (centres undefined)	nt	i	i	nt
Cc1ccc(C)c(CN2C(=O)CSc3ccc(C(=O)NCCc4ccc(Cl)cc4)cc32)c1	nt	i	i	nt

Screening results as filed in PubChem BioAssay.
